PABP FP inh: PABP poly(A) RNA binding inhibitors, primary screen, biochemical, fluorescence polarization, uHTS | Polyadenylate-binding protein 1 (Homo sapiens), P11940 | calls only at 35 µM | actives 1% (n = 290,000) | AID 2014, 2009;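 also: calls also rest on retests at 20 µM and on dose response follow-up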
Target sequence (P11940 whole entry, looked up): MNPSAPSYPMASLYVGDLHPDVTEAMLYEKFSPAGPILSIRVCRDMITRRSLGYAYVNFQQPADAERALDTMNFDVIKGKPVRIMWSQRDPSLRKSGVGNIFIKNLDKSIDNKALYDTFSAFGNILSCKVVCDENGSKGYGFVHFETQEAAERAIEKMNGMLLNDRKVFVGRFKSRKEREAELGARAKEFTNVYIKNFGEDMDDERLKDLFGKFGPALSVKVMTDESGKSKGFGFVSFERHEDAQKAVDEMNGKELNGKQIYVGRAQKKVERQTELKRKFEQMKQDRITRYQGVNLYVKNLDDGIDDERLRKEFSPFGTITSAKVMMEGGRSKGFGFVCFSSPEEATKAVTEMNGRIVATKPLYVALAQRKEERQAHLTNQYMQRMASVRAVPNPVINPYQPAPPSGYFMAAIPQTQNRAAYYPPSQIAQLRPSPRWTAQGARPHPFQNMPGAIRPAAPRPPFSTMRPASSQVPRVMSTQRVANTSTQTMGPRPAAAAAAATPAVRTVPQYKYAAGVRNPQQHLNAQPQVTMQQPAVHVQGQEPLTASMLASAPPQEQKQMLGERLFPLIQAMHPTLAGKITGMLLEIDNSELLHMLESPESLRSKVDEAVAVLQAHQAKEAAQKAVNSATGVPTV
PABP1 MLLE inh: inhibitors of PABP1 MLLE–PAM2 peptide binding, primary screen, biochemical, fluorescence polarization, FITC-PAM2, GST-MLLE. inhibition, % at 20 µM. actives 0.36% (n = 360,000). AID 588489, 2011. Polyadenylate-binding protein 1 (Homo sapiens), P11940; in the data active = inhibition above about 35%, passing the limit was not always enough
eIF4H FP inh: human eIF4H binding inhibitors, primary screen, translation initiation inhibitor project, biochemical, uHTS, fluorescence polarization; AID 2012, 2009; inhibition, % at 35 µM; Eukaryotic translation initiation factor 4H (Homo sapiens), Q15056; eIF4H fluorescence polarization binding assay; actives 0.94% (n = 290,000);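 also: calls also rest on retests at 20 µM and on dose response follow-up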
eIF4E 4G PPI: eIF4E–eIF4G protein interaction inhibitors, primary screen, biochemical, uHTS, TR-FRET, eIF4GI fragment. TR-FRET eIF4E-eIF4GI(517-606) binding, 2 h. inhibition, % at 21.7 µM. Eukaryotic translation initiation factor 4E (Mus musculus) + Eukaryotic translation …. actives 0.37% (n = 220,000);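 active = inhibition above about 30%, limit read from the data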
PERK inh: block of dimerizer-induced PERK translation repression, primary screen, PERK inhibitor project, CHO PERK-DD cells, SEAP luminescence, HTS; CHO PERK-DD fusion, SEAP luminescence translation reporter; actives 0.17% (n = 220,000); Eukaryotic translation initiation factor 2-alpha kinase 3 (Homo sapiens), Q9NZJ5; AID 1416, 2008; inhibition, % at 5.6 µM;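 active = inhibition above the mean inhibition of all tested compounds plus 3 SD, set separately per screening campaign, cut at about 2.9% in these data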;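 also: PERK kinase domain activated by AP20187 dimerizer at 100 nM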
A number is an active result; – = inactive; ? = inconclusive; · = no result shown; + = active, no number. The list is not random: actives were taken first. Their share in the collection is about 1.6%. Unless noted, no rule for the calls is given here.

SMILES	PABP FP inh	PABP1 MLLE inh	eIF4H FP inh	eIF4E 4G PPI	PERK inh
COc1cc(NC(=O)c2cc3ccccc3cc2O)c(OC)cc1Cl	–	–	–	–	–
COc1c(O)cc2c(c1O)C1OC(CO)C(O)C(O)C1OC2=O (centres undefined)	·	–	·	·	·
CCC(C)c1ccccc1N1CC(C(=O)NCCCn2nc(C)cc2C)CC1=O (centres undefined)	·	–	·	·	·
Cc1ccc(S(=O)(=O)NC[C@H]2O[C@@H](n3ccc(N)nc3=O)[C@H](O)[C@@H]2O)s1	·	–	·	·	·
O=C(Nc1ccccc1Cl)c1cc(C2CCCCN2C(=O)CCCc2ccccc2)on1 (centres undefined)	·	–	·	·	·
COc1cc(C2Nc3cccc4cccc(c34)N2)ccc1O	+	–	79.2	·	·
Cc1cc(C)nc(SCc2ccc(C(=O)N/N=C/c3cccc(O)c3O)cc2)n1	+	–	97	–	–
CC1CCN(c2ccccc2NC(=S)NC(=O)c2ccc(-c3cccc([N+](=O)[O-])c3)o2)CC1	–	42	–	–	–
CC(=O)N1CCN(c2ccc(NC(=O)c3ccc(Cl)c([N+](=O)[O-])c3)cc2)CC1	–	–	–	·	·
COc1ccc(C2CC(=O)Oc3c(C(CCN4CCCC(C)C4)c4ccc(N(C)C)cc4)c(OC)cc(OC)c32)cc1 (centres undefined)	–	–	–	42.5	·
Cc1cccc(OCCOC(=O)c2ccc(F)c(S(=O)(=O)N3CCOCC3)c2)c1	·	–	·	·	·
CCSc1nc(=O)n(-c2ccccc2)c(C)c1C(C)=O	–	–	–	–	–
CCC(=O)N(Cc1cc(=O)[nH]c2ccccc12)c1ccc(C)cc1	–	–	–	–	–
CN(C)CCCNCCCNC(=O)/C=N/O	–	–	–	–	–
C(=C\c1ccco1)/C1=NN(c2ccccc2)C(c2ccco2)C1 (centres undefined)	–	–	71	–	–
COc1ccc(C(=O)O)cc1S(=O)(=O)Nc1ccccc1C(=O)NCc1ccc2c(c1)OCO2	·	–	·	·	·
Cc1ccccc1-n1sc2cc(F)ccc2c1=O	–	–	–	51.8	–
O=C(c1ccc(Cl)cc1)c1oc2ccccc2c1CS(=O)c1ccc(Cl)cc1 (centres undefined)	–	–	–	–	–
COc1cc(Cl)ccc1OC1(C)CCN(Cc2ccc(-c3ccccn3)cc2)C1 (centres undefined)	·	–	·	·	·
c1cnc2ccc(C(c3nnnn3C3CCCC3)N3CCN(c4nc5ccccc5s4)CC3)cc2c1 (centres undefined)	+	–	+	–	–
Cc1ccc(S(=O)(=O)CC(=O)c2cc(C)c(O)c(C)c2)cc1	+	–	2.8	–	–
Cc1cccc(CN2C(=O)/C(=C\c3ccc(C(=O)NCCN4CCOCC4)cc3)Sc3ccccc32)c1	–	–	–	·	·
O=[N+]([O-])c1cc2oc3c(c2c(C=NCc2ccccc2)c1O)CCCC3	+	–	76	–	–
CCOc1ccc(N2C(=O)C(Cl)=C(Nc3ccccc3O)C2=O)cc1	–	–	11	–	–
Cc1ccc(NC(=O)COC(=O)CCc2c[nH]c(=O)[nH]2)cc1	–	–	–	–	4.0
SMILES	PABP FP inh	PABP1 MLLE inh	eIF4H FP inh	eIF4E 4G PPI	PERK inh
C=C(C)C(=O)Nc1cccc(C2=NOC3(C2)C[C@H](C(N)=O)N(C(=O)/C=C/C)C3)c1 (some centres undefined)	+	–	87.8	–	·
Cc1ccc(CC(=O)NNC(=O)c2ccncc2)cc1C	·	56.8	·	·	·
N#Cc1ccc(C(=O)CN2CCN(c3ccccc3)CC2)cc1	–	–	–	·	·
O=C(O)c1cccc(-n2cccc2/C=C\[N+](=O)[O-])c1	+	–	–	–	–
Cc1n[nH]c(=O)nc1NCc1ccco1	–	–	–	74	–
C=CCc1cccc(C=Nc2c[nH]c(=O)[nH]c2=O)c1O	–	–	–	·	·
CCOC(=O)C1=C(N)n2c(s/c(=C\c3ccco3)c2=O)=C(C(=O)OC(C)C)C1c1ccco1 (centres undefined)	–	–	?	–	–
Cn1nc([N+](=O)[O-])c(C(C#N)c2nc3ccccc3n2C)c(Cl)c1=O (centres undefined)	–	65	?	–	–
CCSc1sccc1C1C(C#N)=C(N)N(c2cccnc2)C2=C1C(=O)CCC2 (centres undefined)	–	45	–	–	–
Cc1c(NC(=S)Nc2cccc(Cl)c2)c(=O)n(-c2ccccc2)n1C	–	–	+	–	–
COc1cccc(NC(=S)NCc2ccc3c(c2)cc(C)n3C)c1	–	–	–	–	–
COc1ccc(NC(=O)CCc2nnc3ccc(N4CCC(C)CC4)nn23)cc1OC	–	–	–	·	·
COc1cc(O)c2c(c1)OC(c1ccc(O)cc1)CC2=O (centres undefined)	–	–	–	–	–
COc1ccc(OC)c(C2Nc3c(Cl)ccc(C(=O)O)c3C3C=CCC32)c1 (centres undefined)	–	–	71.4	–	–
Cc1ccc(/C=C2/NC(=O)N(Cc3ccccc3)C2=O)s1	?	–	?	–	–
CC(=O)Nc1ccc(C(=S)NCCCO)cc1	–	–	–	–	–
Cc1cc(C(=O)O)ccc1-n1c(C)cc(/C=C(/C#N)C(=O)Nc2ccccc2)c1C	+	–	63	–	–
CC(C)Cc1cc(C(=O)Nc2c(F)cc(F)cc2Br)no1	–	–	60.6	–	–
CCOC(=O)COc1nc(-c2ccco2)cc(-c2ccco2)c1C#N	+	–	89	–	–
Cc1n[nH]c(=S)n(NC(=O)CC(=O)Nn2c(=S)[nH]nc(C)c2=O)c1=O	–	–	–	–	–
Cc1ccc(Cl)cc1N1CCN(C(=O)CN(c2ccccc2)S(=O)(=O)N(C)C)CC1	–	–	61.8	–	–
Cc1csc2c(SCC(=O)NNC(=O)C(Cl)Cl)ncnc12	–	–	–	–	3.1
CCN(C(=O)CSc1nnc(CNc2cccc(OC)c2)n1C1CCCCC1)C1CCS(=O)(=O)C1 (centres undefined)	–	–	–	·	·
O=C(Oc1ccccc1N1C(=O)C2CCCCC2C1=O)c1ccccc1F (centres undefined)	–	–	+	–	–
Cc1cc(C(=O)CN2C(=O)C(=O)N(C3CCCC3)C2=O)c(C)n1CCc1ccc(F)cc1	·	–	·	·	·
SMILES	PABP FP inh	PABP1 MLLE inh	eIF4H FP inh	eIF4E 4G PPI	PERK inh
Cc1ccc(C)n1-c1nc(=S)[nH][nH]1	–	45.2	–	–	–
COC(=O)\C(C(C)=O)=C(/C=C/C=C/C=C/N(C)C)N(C)C	+	–	90	–	–
COc1cc(S(=O)(=O)NCCCN2CCOCC2)ccc1Cl	–	–	–	–	2.9
CCc1n(CC(O)COCC2CC=CCC2)c2ccccc2[n+]1C (centres undefined)	–	–	–	–	–
Cc1ccc(C2CC(=O)C(C=NCCN3CCN(C(=S)Nc4ccccc4)CC3)=C(O)C2)cc1 (centres undefined)	–	–	–	97	–
O=C1S/C(=C\C=C\c2ccco2)C(=O)N1c1ccc(O)cc1	–	–	–	–	–
O=C1CCNc2c(Cl)cccc21	–	–	–	–	–
O=C1CCCCN1CCCC(=O)N1CCCC(Nc2ccc(F)c(F)c2)C1 (centres undefined)	–	–	–	·	·
CCSc1nc(=S)n(-c2ccccc2)c(C)c1C(C)=O	–	43	–	–	–
Cc1ncc([N+](=O)[O-])n1CCO	–	–	5.6	–	–
CC1CCC(NC(=O)CCNS(=O)(=O)c2ccc3c(c2)CCC(=O)N3)CC1 (centres undefined)	·	–	·	·	·

High-throughput results as filed in PubChem.
